About 2,100 (0.72%) of roughly 290,000 compounds were called active. Entries that show only a call come without a potency. Another 4% or so got no clear call; they are omitted. Calls follow the shape of the dose curve; as a rule, active = well fitted inhibition curve with a large enough effect; inconclusive = small, poorly fitted or top-dose-only effect, or effect the other way; inactive = flat fitted curve, though single readings scatter. This excerpt belongs to a sample that is enriched for actives.
Biological target: Fructose-bisphosphate aldolase (Giardia intestinalis (strain ATCC 50803 / WB clone C6)) (UniProt A8B2U2)
Sequence (A8B2U2 whole entry, looked up): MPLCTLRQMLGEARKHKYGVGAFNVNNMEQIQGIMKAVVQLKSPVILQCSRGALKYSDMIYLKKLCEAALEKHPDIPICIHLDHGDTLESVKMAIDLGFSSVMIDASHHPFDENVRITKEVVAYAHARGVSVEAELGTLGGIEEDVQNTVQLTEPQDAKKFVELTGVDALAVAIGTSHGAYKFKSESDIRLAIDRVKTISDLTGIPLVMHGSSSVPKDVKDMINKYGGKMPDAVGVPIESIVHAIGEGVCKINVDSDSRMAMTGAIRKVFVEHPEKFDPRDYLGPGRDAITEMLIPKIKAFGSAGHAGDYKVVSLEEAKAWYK
Assay: qHTS Assay for Inhibitors of Fructose-1,6-bisphosphate Aldolase from Giardia Lamblia; also: nearly all actives have a fitted effect of over 55% in size
Settings: purified Giardia FBPA; series mostly up to 59.6 µM
Source text: Assay Provider: Osnat Herzberg, University of Maryland
The objective of this project is to obtain compounds that inhibit Giardia lamblia growth. G. lamblia is a human pathogen which afflicts impoverished nations; it is the most common cause of outbreaks of diarrhea in the United States. During the course of our study of potential drug targets in Giardia, we have identified the Class II (Zn2+ functions in electrophilic catalysis) fructose-1,6-bisphosphate aldolase (FBPA) as an excellent candidate for drug targeting. FBPA is a key glycolytic pathway enzyme, essential for G. lamblia survival. The human FBPA belongs to the Class I aldolases, which have a different substrate binding site structure and a radically different catalytic mechanism (employing a lysine-Schiff base intermediate). Therefore, affinity-based or mechanism-based inhibitors of the Giardia FBPA are expected not to interfere with the catalytic function of the human FBPA.
A glyceraldehyde-3-phosphate dehydrogenase/triose phosphate isomerase/NAD/arsenate coupled assay was adapted to the 1536-well HTP format for use in the primary screen. This was done by coupling it to a diaphorase/resazurin/resorufin reaction that can be monitored by fluorescence (excitation, 544 nm; emission, 590 nm). Compounds identified in this screen will be further evaluated by coupling the glycerol-3-phosphate/triose phosphate isomerase/NADH assay to a phenazine methosulfate/tetranitroblue tetrazolium color reaction. False positives due to the dehydrogenases and diaphorase inhibition will be eliminated, and selectivity assay will triage inhibitors of mammalian triose phosphate isomerase and the Class I FBPA. G. lamblia FBPA inhibitors identified by the in vitro analyses will be examined for growth inhibition of Giardia trophozoites, and for cytotoxicity in human cells.
Step,Parameter,Value,Description
1,Enzyme reagent,2 uL,40 nM FBPA
2,Compound,23 nL,3.68 nM-57.5 uM final concentration
3,Time,10 min,RT Incubation
4,Substrate/detection Reagent,2 uL,Substrate + enzyme coupling system + AmpLite Red kit
5,Time,20 min,RT Incubation
6,Detector,525 nm/598 nm (Fluorescence),ViewLux Fluorescence Read (Read 1)
1,Medium-binding black solid-bottom Kalypsys plates. FRD or Kalypsys dispenser, 2 uL of FBPA enzyme. Bottle kept at 4C.
2,Compound Library (10 mM ,1:5 dilution). Pin-transferred for a [final] range of 3.68 nM-57.5 uM.
4,FRD or Kalypsys dispenser, 2 uL of reaction mixture. Bottle kept at 4C and covered in foil to protect from light.
6,ViewLux Protocol 1194; Excitation filter wheel A (525/20 Pol; BODIPY TMR FP), Emission filter wheel B (598/25 S; BODIPY TMR FP S).
Keywords: Fructose-bisphosphate aldolase, FBPA , Giardia lamblia , Giardia, HTS, Inhibitors
Potency is read from the fitted curve at half-maximal effect.

SMILES	Potency
COc1ccccc1N(CC(=O)N/N=C(\C)c1ccccc1O)S(=O)(=O)c1ccc(C)cc1	inactive
Cc1ccc(C(=O)N2CC(=O)Nc3ccc(F)cc3C2c2ccc(F)cc2)cc1 (configuration not stated)	inactive
Cc1cc(C)c(NC(=O)CN2CCCCCC2)c(C)c1	inactive
CCN1C(=S)N[C@@H](c2cccc(C(F)(F)F)c2)C(C(=O)OC)=C1C	inactive
COc1ccc(/C=C/C(=O)NC(=S)NN2CCCCC2c2cccnc2)cc1 (configuration not stated)	inactive
O=C(Nc1cccnc1Cl)c1cc(-c2ccccc2O)on1	inactive
Cc1cnc(NC(=O)c2ccc(Cl)nc2)s1	inactive
CSCc1nnc(NC(=O)c2ccc(S(=O)(=O)N3CCCCC3C)cc2)o1 (configuration not stated)	inactive
Oc1cc(O)c2c(c1)OC(c1ccc(O)c(O)c1)C(O)C2 (configuration not stated)	9.98 µM (active)
C=CCn1c(SCc2ccccc2)nc2c1c(=O)[nH]c(=O)n2C	inactive
Cc1ccc(/C=C(\C#N)C(=O)Nc2cccc3ncccc23)o1	5.61 µM (active)
COCCCNC(=S)N1CCN(c2nc(-c3cccc(OC)c3)cs2)CC1	inactive
CCCCC(C(=O)NC(C)(C)C)N(Cc1ccccc1)C(=O)c1snc(C(N)=O)c1N (configuration not stated)	inactive
O=C(COc1cccc(Cl)c1)NCc1ccccc1	inactive
Cc1nnc(N/N=C/c2cccs2)[nH]c1=O	inactive
CCOc1ccccc1NC(=O)C1CCCN(S(=O)(=O)c2ccccc2)C1 (configuration not stated)	inactive
O=CN1CCN(C(=O)c2ccc(Br)o2)CC1	inactive
Cc1nn(-c2ccccc2)c(Cl)c1/C=C/C(=O)c1ccc(O)cc1	inactive
CC(=O)c1ccc(OCCN2CCOCC2)cc1	inactive
O=C(Nc1ccc(N2CCOCC2)c(Cl)c1)c1ccc(S(=O)(=O)N2CCOCC2)cc1	inactive
Cc1ccccc1-n1nc(C)c2cc(C(=O)NC3CC3)sc21	inactive
O=C(c1cc(COc2ccc(F)cc2F)on1)N1CCOCC1	inactive
CC(C)(C)c1ccc(CN2C(=O)c3ccccc3S2(=O)=O)cc1	inactive

SMILES	Potency
O=C(C[n+]1cc(Br)cc2ccccc21)c1ccc(F)cc1	inactive
CC(C)(C)c1ccc(C(=O)N2CCN(CCNC(=O)C(=O)Nc3ccc(F)cc3)CC2)cc1	inactive
COc1ccccc1C(=O)CSc1cccc[n+]1[O-]	inactive
Cc1nc2ccc(NC(=S)N3CCC(C)CC3)cc2nc1C	15.8 µM (active)
COc1ccccc1C(C)NC(=O)Cc1ccsc1 (configuration not stated)	inactive
Cc1cccc(C(=O)Nc2ccc(Oc3cnccn3)cc2)c1	inactive
CC(C)Nc1ccc(-n2nc3ccccc3[n+]2[O-])cc1	inactive
CN(C)c1ccc(NC(=O)CSc2n[nH]c(-c3ccco3)n2)cc1	inactive
COc1ccccc1N1CCN(Cc2ccc(OC)c3ccccc23)CC1	inactive
N#Cc1ccc(C2N=C(c3ccccc3)NO2)cc1 (configuration not stated)	inactive
CCCCC(CC)CNCc1cccn1CCN1CCOCC1 (configuration not stated)	inactive
COc1cc(Cl)ccc1OCc1cc(C(=O)N2CC[C@@H]3CCCC[C@H]3C2)no1	inactive
Cc1nc2ccc(NC(=O)N3CCC(c4ccccc4)C3)cc2nc1C (configuration not stated)	inactive
CCNc1c(NS(=O)(=O)c2ccc(C3CCCCC3)cc2)c(=O)oc2ccccc12	inactive
O=C(CN1CCCCCC1)Nc1c(Cl)cc(Cl)cc1Cl	inactive
CC1CCCCN1S(=O)(=O)c1ccc(C(=O)Nc2nnc(-c3cccs3)o2)cc1 (configuration not stated)	inactive
COc1ccc(-n2ncc3c(SCC(=O)NNC(C)=O)ncnc32)cc1	inactive
Cc1cccc([C@@H]2[C@@H]3C(=O)N(C)C(=O)[C@@H]3[C@@H]3C(=O)Nc4ccccc4C(=O)N23)c1	inactive
Cc1ccccc1Nc1nnc(C)c(=O)[nH]1	inactive
Cc1cc(N=Nc2ccc3ccccc3c2)ccc1O	inactive
CCCCc1nc(NCc2ccccc2)c(C#N)c2c1CCCC2	inactive
CCN(CC)S(=O)(=O)c1ccc(-c2cn3ccc(C)cc3n2)cc1	inactive
CC(=O)N1CCC(C(=O)OCc2ccc(Cl)cc2)(c2ccccc2)CC1	inactive

SMILES	Potency
CCc1nc(NCCO)c(C#N)c2c1CCCC2	inactive
O=S(=O)(c1ccc(Br)c2ccccc12)N1CCOCC1	inactive
CC(C)(C)c1ccc(Cn2nnc3c(=O)[nH]c(C4CCCN(C(=O)c5ccco5)C4)nc32)cc1 (configuration not stated)	inactive
O=C(Cc1c[nH]c2ccccc12)OCCOC(=O)Cc1c[nH]c2ccccc12	inactive
O=c1[nH]c2ccccc2n2c(-c3ccccc3)nnc12	0.998 µM (active)
Cn1nnc(NC(=S)NC(=O)c2ccccc2)n1	3.15 µM (active)
O=C(CSc1nc2ccc([N+](=O)[O-])cc2[nH]1)c1ccc(Cl)cc1	inactive
O=[N+]([O-])c1ccc(Sc2n[nH]c(-c3ccco3)n2)nc1	inactive
O=C1CCCN1CCCNC(=S)Nc1ccc(F)c(Cl)c1	14.1 µM (active)
Cc1cccc([C@@H]2[C@@H]3C(=O)N(Cc4ccccc4)C(=O)[C@@H]3[C@]3(C)C(=O)N(c4ccc(Br)cc4)C(=O)N23)c1	inactive
CN(C)C(=O)CSc1n[nH]c(-c2ccco2)n1	15.8 µM (active)
COc1cc2ccccc2cc1C(=O)Nc1nc(C)c(C(C)=O)s1	inactive
Cc1ccccc1-n1nc(C)c2c1N=C1C(Cl)=CC(Cl)=CN1C2c1ccc(C(=O)O)cc1 (configuration not stated)	12.6 µM (active)
Cc1cccc(NC(=S)N2CCC(c3nc4ccccc4s3)CC2)c1	inactive
CCOC(=O)c1cc2cc3ccccc3cc2oc1=O	inactive
C=CCNC(=S)NNC(=O)c1cc(Cl)ccc1OC	inactive
O=C(N/C(=C/c1ccc(Cl)cc1)C(=O)N1CCCCC1)c1ccco1	inactive
O=C(CSc1cccc[n+]1[O-])c1ccc(Cl)cc1	inactive
CN1CCN(Cc2ccc(OC(F)(F)F)cc2)CC1	inactive
Cc1cc(Cl)ccc1NC(=S)NCCCN1CCCC1=O	inactive
Cc1ccnc(NS(=O)(=O)c2ccc(NC(=O)c3ccc(S(=O)(=O)N4CCOCC4)cc3)cc2)n1	inactive
COCCN(CCOC)C(=S)Nc1ccccc1Cl	inactive
COc1ccc(C(=O)Nc2ccc(C3(C#N)CCCC3)cc2)cc1OC	inactive

SMILES	Potency
CCOc1ccccc1NC(=S)NC(=O)CCc1ccccc1	inactive
CCN(CC)c1ccc2oc(=O)c(C)nc2c1	2.51 µM (active)
CO/N=C(\C(=O)N[C@@H]1C(=O)N2C(C(=O)O)=C(COC(C)=O)CS[C@H]12)c1csc(N)n1 (stereo in doubt)	inactive
CCc1ccc(NC(=O)N2CCc3ccccc3C2)cc1	inactive
O=S(=O)(Nc1ccccc1Cl)c1cccc2nsnc12	inactive
O=S(=O)(Nc1ccc2nc(-c3ccco3)[nH]c2c1)c1ccccc1	19.9 µM (active)
Cc1ccc(SCC(CC(C)C)N2CCN(CCc3ccccc3)CCC2=O)cc1 (configuration not stated)	inactive
CN1CCCc2cc(C#N)c(=O)[nH]c21	9.98 µM (active)
COc1ccc(Nc2ncnc3ccc(Br)cc23)c(OC)c1	inactive
CCc1cccc(NC(=S)N(CCN(C)C)C2CCN(C(C)C)CC2)c1	inactive
CCN(CC)c1ccc(/C=N/Nc2nc(C)cc(=O)[nH]2)cc1	inactive
COc1ccc(C2CC(c3ccc([N+](=O)[O-])cc3)=NN2C(C)=O)cc1 (configuration not stated)	inactive
COc1ccc(C(=O)NC(C)CCc2ccccc2)c(OC)c1 (configuration not stated)	inactive
COc1cccc(N(CC(=O)NCc2ccccc2)C(=O)CCC(=O)Nc2nccs2)c1	inactive
O=C(NC(=S)N1CCCCC1c1cccnc1)c1ccccc1 (configuration not stated)	inactive
O=C(O)CCCn1cc(NC(=O)COc2cccc(Cl)c2)cn1	inactive
Cc1cccc2c(CCN)c[nH]c12	inactive
CN(Cc1ccccc1)C(=O)CSc1nc2ccccc2[nH]1	inactive
CC(C)c1ccc(/C=C2\NC(=O)NC2=O)cc1	inactive
O=[N+]([O-])c1ccc2nc(-c3ccccn3)[nH]c2c1	7.92 µM (active)
COC(=O)[C@@H]1C[C@@]2(O)[C@H](O)[C@H](O)[C@H](O)C[C@H]2N1CC1CCCCC1	inactive
Cc1noc(C)c1-c1ccc2ncnc(NCc3ccc4[nH]ccc4c3)c2c1	inactive
Cc1cccc(C)c1OCCN1CCOCC1	15.8 µM (active)

SMILES	Potency
CCN(CC)c1ccc(/C=N/Nc2nc(C)cc(C)n2)c(O)c1	inactive
CCOCCOC(=O)C(C)Oc1ccc(Oc2ncc(C(F)(F)F)cc2Cl)cc1 (configuration not stated)	inactive
COc1ccc2c(c1)C(=C(C#N)C#N)C(=O)N2CCc1ccccc1	2.51 µM (active)
NS(=O)(=O)c1ccccc1NC(=O)c1c(O)c2ccccc2[nH]c1=O	inactive
Cc1cnc(NC(=O)CSc2c(Cl)cccc2Cl)s1	inactive
Cc1cccc(C(=O)NCCCN2CCCC2=O)c1	inactive
COc1ccc(CN2CCN(Cc3ccc(OC)c(OC)c3OC)CC2)cc1	14.1 µM (active)
Cc1ccc(CC2CC(=O)N(c3cc(C)ccc3C)C2=O)cc1 (configuration not stated)	inactive
CC(=O)NC1CCN(CC(=O)Nc2nccs2)CC1	10 µM (active)
c1ccc(-c2ccc(OCCN3CCOCC3)cc2)cc1	inactive
Brc1ccccc1C1N=C(c2ccccc2)NO1 (configuration not stated)	inactive
Cc1ccc(Cl)c(OCC(=O)N2CCc3ccccc3C2)c1	inactive
O=[N+]([O-])c1ccc2c(c1)Nc1nc3ccccc3nc1N2	inactive
Cc1cc(C)n2nc(C(=O)NC(C)(C)C)nc2n1	inactive
CCN1CCc2c(C#N)c(NCc3ccccc3)nc(NCCO)c2C1	5.61 µM (active)
COCCN(C(=S)Nc1ccccc1OC)C1CCN(C(C)C)CC1	15.8 µM (active)
CN(C)CCN(C(=O)C1=COCCO1)c1nc2ccc(Cl)cc2s1	inactive
CSc1ccccc1NC(=O)c1cc(Cl)sc1Cl	inactive
Cc1nnc(N/N=C/c2ccccn2)[nH]c1=O	1.99 µM (active)
O=C(NC(=S)Nc1ncccn1)c1ccccc1Br	3.98 µM (active)
